Molecules are shown by their SMILES. Records with an inconclusive call do not appear. Calls of active or inactive are those of the source. Unless noted, calls follow the shape of the dose curve; as a rule, active = well fitted curve in the direction sought with a large enough effect in the repeat runs; inconclusive = weak or mixed curves; inactive = no such curve, though single readings can be large; an effect the other way counts as inactive or inconclusive.

For test [1], the target named is Thyrotropin receptor (Homo sapiens) (UniProt P16473). Nature of the test: qHTS assay to identify small molecule antagonists of the thyroid stimulating hormone receptor (TSHR) signaling pathway (AID 1259385; calls by dose curve; also: nearly all actives have a fitted effect of over 20% in size). Summed up:
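Antagonist mode: compound-treated TSHR-expressing HEK293 cells were stimulated with 1.5 ng/mL TSH (final) in presence of Ro20-1724 for 30 min at RT. HTRF cAMP detection after 1 h; each compound tested at 15 concentrations, triplicate.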

Test [2] in a line: qHTS assay to identify small molecule agonists of the estrogen receptor alpha (ER-alpha) signaling pathway in the presence of an antagonist - cell viability counter screen (AID 1259386).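 Also: series mostly up to about 92 µM; cells exposed to compounds for 22 h at 37 °C before the viability read; nearly all actives have a fitted effect of over 30% in size.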 The method, boiled down:
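Viability counter screen using VM7Luc4E2 (full-length ER-alpha, four ERE-luciferase). The cells were treated with compounds alongside ICI-182,780 10.0nM for 22hr, and live-cell protease fluorescence was quantified with CellTiter-Fluor.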
A general note: In qHTS, concentration-response curves come from the screen itself.

Test [3] addresses Progesterone receptor (Homo sapiens) (UniProt P06401). The test is described as follows: qHTS assay to identify small molecule agonists of the progesterone receptor (PR) signaling pathway (AID 1346784; calls by dose curve; also: nearly all actives have a fitted effect of over 30% in size). The method, boiled down: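 Beta-lactamase reporter read-out: after 16 hr compound treatment at 37C and a further 2 hr at room temperature with LiveBLAzer B/G FRET substrate, fluorescence was measured in PR-UAS-bla HEK 293T cells grown in 2% charcoal-stripped serum.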

The target is the same in test [4]. Nature of the test: qHTS assay to identify small molecule antagonists of the progesterone receptor (PR) signaling pathway (AID 1346795; active = well fitted inhibition curve with a large enough effect in the signal ratio in the repeat runs, not every such curve was filed as active; the % refers to the signal ratio; also: potency is read from the fitted curve at half-maximal effect). Summed up:
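Read-out is fluorescence from the LiveBLAzer B/G FRET substrate, cleaved by a UAS-controlled beta-lactamase in PR-UAS-bla HEK293T cells after 16 hr exposure to compound plus 1 nM promegestone (final), followed by 2 hr at room temperature.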

Test [5] is described as follows: qHTS assay to identify small molecule antagonists of the progesterone receptor (PR) signaling pathway - cell viability counter screen (AID 1346798). Also: series mostly up to about 92 µM; nearly all actives have a fitted effect of over 50% in size. The method, boiled down: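 HEK293T PR-UAS-bla, 2% charcoal-stripped FBS; 4 hr pre-plate; cpd + R5020, 16 h 37C; LiveBLAzer read first; then CellTiter-Glo 30 min RT, luminescence.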
A short description of test [6]: qHTS assay to identify small molecule agonists of the progesterone receptor (PR) signaling pathway - cell viability counter screen (AID 1346799; calls by dose curve; also: nearly all actives have a fitted effect of over 45% in size). Summed up: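 Luminescence from CellTiter-Glo, added after the beta-lactamase FRET read in the same wells, gave cytotoxicity in PR-UAS-bla HEK293T cells treated with compounds for 16 hr at 37C.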
A short description of test [7]: qHTS assay to identify small molecule antagonists of the TGF-beta/Smad signaling pathway - cell viability counter screen (AID 1346824). Also: nearly all actives have a fitted effect of over 50% in size. The method, boiled down:
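Cytotoxicity counter-screen run in the same wells as the beta-lactamase Smad reporter read: CellTiter-Glo luminescence after 30 min at room temperature. HEK 293T SBE-bla cells had 5 hr compound exposure at 37 C with TGF-beta1 (0.25 ng/mL stock).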

A short description of test [8]: qHTS assay to identify small molecule agonists of the TGF-beta/Smad signaling pathway - cell viability counter screen (AID 1346829). Also: top concentration of the series differs between compounds; nearly all actives have a fitted effect of over 45% in size. The method, boiled down:
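Luminescence from CellTiter-Glo, read after a 30 min room-temperature incubation, gives cell viability of SBE-bla HEK 293T cells treated 5 hr with compounds at 37 C.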

Test [9] in a line: qHTS assay to identify small molecule agonists of the TGF-beta/Smad signaling pathway (AID 1346859; active = well fitted activation curve with a large enough effect in the signal ratio in the repeat runs, not every such curve was filed as active; the % refers to the signal ratio; also: series mostly up to about 77 µM). The method, boiled down: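 SBE-bla HEK 293T, 4,000 cells/well, plated o/n; cpd in DMSO, 5 hr, 37 C/5% CO2; B/G FRET substrate 2 hr RT; ex 405, em 460/530 nm.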
The target in test [10] is Thyrotropin-releasing hormone receptor (Homo sapiens) (UniProt P34981). The test is described as follows: qHTS assay to identify small molecule antagonists of the thyrotropin-releasing hormone receptor (TRHR) signaling pathway (AID 1346877; active = well fitted inhibition curve with a large enough effect in the repeat runs, not every such curve was filed as active; also: series mostly up to about 51 µM). The method, boiled down: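 Following an 18 h incubation at 37 °C and a 2 h calcium dye load, TRHR-HEK293 cells were exposed to compound (5 min, room temperature) and challenged with TRH, 1 nM final.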
Thyrotropin-releasing hormone receptor (Homo sapiens), sequence (P34981 whole entry, looked up): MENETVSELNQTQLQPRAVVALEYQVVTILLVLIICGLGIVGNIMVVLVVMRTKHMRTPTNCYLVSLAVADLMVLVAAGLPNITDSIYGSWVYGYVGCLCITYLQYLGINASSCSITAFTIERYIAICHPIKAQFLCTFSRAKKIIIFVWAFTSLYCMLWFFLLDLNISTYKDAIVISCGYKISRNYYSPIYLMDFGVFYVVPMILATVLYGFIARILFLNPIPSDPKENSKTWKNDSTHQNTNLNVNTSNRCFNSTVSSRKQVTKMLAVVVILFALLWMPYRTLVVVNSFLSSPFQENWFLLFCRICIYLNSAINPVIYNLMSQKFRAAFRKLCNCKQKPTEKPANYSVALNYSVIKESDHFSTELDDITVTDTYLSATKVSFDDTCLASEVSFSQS

Progesterone receptor (Homo sapiens), sequence (P06401 whole entry, looked up): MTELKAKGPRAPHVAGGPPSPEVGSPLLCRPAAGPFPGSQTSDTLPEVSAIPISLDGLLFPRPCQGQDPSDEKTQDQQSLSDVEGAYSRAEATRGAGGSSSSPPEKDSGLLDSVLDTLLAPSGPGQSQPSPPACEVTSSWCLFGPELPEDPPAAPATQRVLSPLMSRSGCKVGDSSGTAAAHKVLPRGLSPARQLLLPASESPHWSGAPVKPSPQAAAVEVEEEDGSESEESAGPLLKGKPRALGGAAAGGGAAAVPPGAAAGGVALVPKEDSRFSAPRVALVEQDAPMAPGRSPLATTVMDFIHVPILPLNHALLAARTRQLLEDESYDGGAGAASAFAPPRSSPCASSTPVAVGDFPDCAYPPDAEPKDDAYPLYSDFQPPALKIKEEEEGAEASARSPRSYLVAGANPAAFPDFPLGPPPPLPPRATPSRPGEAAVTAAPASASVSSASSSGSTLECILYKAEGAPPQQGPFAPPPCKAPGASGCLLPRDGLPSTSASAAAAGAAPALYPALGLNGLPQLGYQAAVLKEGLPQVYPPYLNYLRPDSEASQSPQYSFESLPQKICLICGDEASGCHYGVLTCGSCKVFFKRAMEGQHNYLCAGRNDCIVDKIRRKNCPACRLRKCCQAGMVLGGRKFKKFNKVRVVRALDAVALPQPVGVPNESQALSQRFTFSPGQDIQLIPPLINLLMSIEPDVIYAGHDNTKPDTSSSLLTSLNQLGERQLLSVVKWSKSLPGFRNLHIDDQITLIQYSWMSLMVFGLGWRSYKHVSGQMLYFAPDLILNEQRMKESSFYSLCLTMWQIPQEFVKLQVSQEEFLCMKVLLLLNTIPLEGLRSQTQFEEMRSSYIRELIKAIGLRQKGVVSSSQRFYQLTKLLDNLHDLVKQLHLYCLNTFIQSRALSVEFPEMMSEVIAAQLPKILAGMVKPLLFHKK
Thyrotropin receptor (Homo sapiens), sequence (P16473 whole entry, looked up): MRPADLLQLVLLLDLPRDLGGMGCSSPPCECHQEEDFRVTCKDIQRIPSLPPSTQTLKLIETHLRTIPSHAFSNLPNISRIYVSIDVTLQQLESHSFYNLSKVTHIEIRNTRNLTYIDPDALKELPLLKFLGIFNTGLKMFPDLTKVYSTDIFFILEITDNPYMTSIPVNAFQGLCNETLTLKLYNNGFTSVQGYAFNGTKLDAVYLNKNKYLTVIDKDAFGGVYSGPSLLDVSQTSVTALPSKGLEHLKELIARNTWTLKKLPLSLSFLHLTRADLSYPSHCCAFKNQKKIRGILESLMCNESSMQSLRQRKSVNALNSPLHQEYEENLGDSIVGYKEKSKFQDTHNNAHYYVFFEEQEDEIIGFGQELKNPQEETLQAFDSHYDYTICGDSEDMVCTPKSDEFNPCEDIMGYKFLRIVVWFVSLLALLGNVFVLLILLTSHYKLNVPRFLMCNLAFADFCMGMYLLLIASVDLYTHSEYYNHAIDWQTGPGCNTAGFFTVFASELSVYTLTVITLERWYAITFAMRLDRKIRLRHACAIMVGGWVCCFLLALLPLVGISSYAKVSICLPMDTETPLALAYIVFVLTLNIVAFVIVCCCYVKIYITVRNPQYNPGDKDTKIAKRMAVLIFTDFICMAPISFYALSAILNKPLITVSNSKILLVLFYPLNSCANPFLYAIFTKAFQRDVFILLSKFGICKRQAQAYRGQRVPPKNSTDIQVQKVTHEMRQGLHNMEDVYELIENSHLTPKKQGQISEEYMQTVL

On to `O=[N+]([O-])c1ccc2nc[nH]c2c1`, for which the molecule was classed as inactive in test [1], in test [5], in test [6], in [7], in test [8] and in test [9]. Moreover, the molecule was called inactive in [10]. Also, the Potency result in test [2], in [3] and in test [4] was “inactive” each time.

For `CN(C)c1ccc(O)c2c1C[C@H]1C[C@H]3[C@H](N(C)C)C(=O)C(C(N)=O)=C(O)[C@@]3(O)C(=O)C1=C2O`, the molecule was classed as inactive in [1], in test [5], in test [6], in test [7], in test [8] and in test [9]. In addition, the molecule was classed as inactive in [10]. Also, the Potency result in test [2], in test [3] and in test [4] was “inactive” in each case.

For `CN1C(=O)CC[C@H]1c1cccnc1`, the outcome in test [1], in [5], in [6], in test [7], in test [8] and in [9] was inactive. Moreover, in test [10], the result was inactive. The Potency result in [2], in test [3] and in test [4] was “inactive” in each case.

Turning to `NCCN1CCNCC1`, the molecule was called inactive in [1], in test [5], in [6], in test [7], in test [8] and in [9]. In addition, the Potency result in test [2], in test [3] and in test [4] was “inactive” throughout.

As to `CCNC(=S)NCC`, the call in test [1], in test [5], in test [6], in test [7], in test [8] and in test [9] was inactive. The molecule was classed as inactive in [10]. In addition, the Potency entry in [2], in test [3] and in test [4] was “inactive” throughout.

`COc1cc(OC)c(C(=O)CCCN2CCCC2)c(OC)c1`: the outcome in test [1], in [5], in test [6], in [7], in [8] and in test [9] was inactive. Besides, in test [10], the molecule was called inactive. In addition, the Potency entry in test [2], in test [3] and in [4] was “inactive” throughout.

For the molecule `O=C1c2ccccc2CCc2ccccc21`, the result in [1], in test [5], in test [6], in [7], in test [8] and in test [9] was inactive. Also, the call in test [10] was inactive. Besides, the Potency result in [2] and in [3] was “inactive” throughout. Moreover, the Potency in test [4] is 27.9 µM (active).

With `O=C(O)c1ccc(S(=O)(=O)N(Cl)Cl)cc1`, the outcome in [1], in test [5], in test [6], in test [7], in test [8] and in test [9] was inactive. In addition, the call in test [10] was inactive. Further, the Potency entry in test [2], in test [3] and in test [4] was “inactive” each time.

With `CCOCCOCCOCCO`, the call in [1], in [5], in test [6], in test [7], in [8] and in test [9] was inactive. In addition, in test [10], the outcome was inactive. In addition, the Potency result in test [2], in test [3] and in test [4] was “inactive” throughout.

`N[C@H](Cc1c[nH]c2ccccc12)C(=O)O`: the result in [1], in test [5], in test [6], in [7], in [8] and in test [9] was inactive. Also, the molecule was classed as inactive in test [10]. The Potency result in [2], in test [3] and in test [4] was “inactive” each time.

Consider `O=C(O)/C=C/C(=O)O`, for which the molecule was called inactive in test [1], in test [5], in test [6], in test [7], in test [8] and in test [9]. Further, in [10], the result was inactive. The Potency entry in test [2], in [3] and in test [4] was “inactive” in each case.

On to `COCCOC(=O)c1ccccc1C(=O)OCCOC`, for which the molecule was classed as inactive in test [1], in test [5], in test [6], in test [7], in test [8] and in test [9]. Besides, the result in test [10] was inactive. Moreover, the Potency result in test [2], in [3] and in test [4] was “inactive” in each case.

Consider `O=C(O)c1ccccc1C(=O)O`, for which the molecule was classed as inactive in test [1], in test [5], in test [6], in [7], in test [8] and in test [9]. In addition, the Potency result in test [2], in test [3] and in test [4] was “inactive” in each case.

As for `CC1(C)OC[C@@H]2O[C@@]3(C(=O)O)OC(C)(C)O[C@H]3[C@@H]2O1`, the result in [1], in test [5], in [6], in [7], in test [8] and in test [9] was inactive. Besides, in test [10], the molecule was classed as inactive. In addition, the Potency entry in test [2], in test [3] and in test [4] was “inactive” throughout.

In the case of `c1ccc(Oc2ccccc2)cc1`, the result in test [1], in [5], in [6], in [7], in [8] and in test [9] was inactive. Moreover, the molecule was called inactive in [10]. The Potency result in test [2], in test [3] and in test [4] was “inactive” in each case.

On to `CCc1ccccc1CC`, for which the molecule was classed as inactive in [1], in [5], in [6], in [7], in test [8] and in test [9]. In addition, the result in test [10] was inactive. Further, the Potency entry in test [2], in test [3] and in [4] was “inactive” throughout.

In the case of `CCCCCCCO`, the result in test [1], in test [5], in [6], in test [7], in [8] and in test [9] was inactive. In test [10], the outcome was inactive. Besides, the Potency entry in [2], in [3] and in test [4] was “inactive” throughout.

Consider `N#Cc1ccccc1`, for which the result in test [1], in [5], in test [6], in [7], in test [8] and in test [9] was inactive. Moreover, the call in test [10] was inactive. Moreover, the Potency result in test [2], in test [3] and in test [4] was “inactive” in each case.

Turning to `c1ccc2c(c1)Cc1ccccc1-2`, the outcome in test [1], in test [5], in [6], in test [7], in [8] and in test [9] was inactive. Moreover, the Potency entry in [2], in test [3] and in test [4] was “inactive” throughout.

Turning to `COc1ccccc1OCC(O)CO` (stereo not given), the outcome in [1], in test [5], in [6], in test [7], in [8] and in [9] was inactive. The call in test [10] was inactive. Besides, the Potency result in test [2], in test [3] and in test [4] was “inactive” each time.

Take `Cc1ccc(S(=O)(=O)N=C=O)cc1`: the result in test [1], in test [5], in test [6], in test [7], in test [8] and in test [9] was inactive. Moreover, in test [10], the molecule was classed as inactive. For the same molecule, the Potency result in [2], in test [3] and in test [4] was “inactive” throughout.

As for `CCCCC(C=O)CC` (stereo not given), the outcome in [1], in [5], in test [6], in test [7], in test [8] and in test [9] was inactive. In addition, the molecule was classed as inactive in test [10]. Besides, the Potency result in test [2], in test [3] and in test [4] was “inactive” each time.

Take `CCCOC(=O)c1ccccc1`: the result in test [1], in [5], in test [6], in [7], in test [8] and in [9] was inactive. Besides, in [10], the call was inactive. For the same molecule, the Potency result in [2], in test [3] and in test [4] was “inactive” in each case.

Consider `COc1ccc(N)c(C)c1`, for which the molecule was classed as inactive in test [1], in test [5], in test [6], in test [7] and in [8]. Besides, the Potency result in test [2], in test [3] and in [4] was “inactive” in each case.

On to `Cc1ccc2ncccc2c1`, for which the result in test [1], in [5], in test [6], in test [7], in test [8] and in [9] was inactive. In addition, the molecule was called inactive in test [10]. For the same molecule, the Potency result in [2], in test [3] and in test [4] was “inactive” throughout.

Values taken from PubChem BioAssay (Tox21).
